Screening data as filed in PubChem BioAssay.
The list is not random: actives were taken first. Their share in the collection is about 10%.
NIH3T3 tox: Cytotoxic Profiling in NIH 3T3 Cell Line of Diverse Libraries Using Quantitative High-Throughput Screening; NIH 3T3 viability, CellTiter-Glo ATP luminescence, 48-72 h; Potency, µM (doses to about 96.7 µM), inactives show at the top dose activity change, negative = cytotoxicity, most hits filed as inhibitors; actives 4.3% (n = 94,000); AID 1345082, 2018; note: % is set by controls: 0 for no effect and ±100 for the full control effect; nearly all actives have a fitted effect of over 55% in size
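Viability of NIH 3T3 cells after 48 or 72 hr compound treatment at 37 °C was assessed by CellTiter-Glo, with luminescence imaged following a 10 min room-temperature step.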
HEK cytotox: Cytotoxic Profiling in HEK 293 Cell Line of Diverse Libraries Using Quantitative High-Throughput Screening; HEK 293 viability, ATP luminescence (CellTiter-Glo), 48-72 h; Potency, µM (top dose mostly 115 µM), for the others: top-dose activity change, negative = cytotoxicity, usual class: inhibitors; actives 6.6% (n = 94,000); AID 1345083, 2018; note: % is set by controls: 0 for no effect and ±100 for the full control effect; nearly all actives have a fitted effect of over 60% in size
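Read-out: CellTiter-Glo ATP luminescence. Cells: HEK 293, 250 cells/well. Exposure: 48 or 72 hr, 37 degree Celsius.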
GPT2 inh: Primary qHTS assay for inhibitors of Glutamate pyruvate transaminase 2 (GPT2) | Alanine aminotransferase 2 (Homo sapiens), Q8TD30 | Recombinant GPT2, coupled pyruvate oxidase/HRP Amplex Red fluorescence | Potency, µM (titrated, usually from 57.7 µM), inactives show top-dose activity change, negative = inhibition, hits mostly inhibitors | actives 0.25% (n = 100,000) | AID 1671188, 2021; note: % is set by controls: 0 for no effect and ±100 for the full control effect; nearly all actives have a fitted effect of over 60% in size
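Fluorescence read-out: pyruvate from GPT2 turnover coupled to pyruvate oxidase, HRP and Amplex Red (0.2mM ThPP, 0.2U/mL PO and HRP, 50uM Amplex final). Substrates 250uM a-KG, 2mM L-alanine; enzyme 10ng/uL; 30 min RT.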
FLuc inh: Firefly luciferase inhibition profiling of diverse chemical library using quantitative high-throughput screening; actives 2.5% (n = 76,000); Potency, µM (titrated, usually from 115 µM), usual class: inhibitors; purified P. pyralis luciferase, luminescence, biochemical; Luciferin 4-monooxygenase (Photinus pyralis), P08659; note: % is set by controls: 0 for no effect and ±100 for the full control effect; nearly all actives have a fitted effect of over 65% in size
Target sequence (P08659 whole entry, looked up): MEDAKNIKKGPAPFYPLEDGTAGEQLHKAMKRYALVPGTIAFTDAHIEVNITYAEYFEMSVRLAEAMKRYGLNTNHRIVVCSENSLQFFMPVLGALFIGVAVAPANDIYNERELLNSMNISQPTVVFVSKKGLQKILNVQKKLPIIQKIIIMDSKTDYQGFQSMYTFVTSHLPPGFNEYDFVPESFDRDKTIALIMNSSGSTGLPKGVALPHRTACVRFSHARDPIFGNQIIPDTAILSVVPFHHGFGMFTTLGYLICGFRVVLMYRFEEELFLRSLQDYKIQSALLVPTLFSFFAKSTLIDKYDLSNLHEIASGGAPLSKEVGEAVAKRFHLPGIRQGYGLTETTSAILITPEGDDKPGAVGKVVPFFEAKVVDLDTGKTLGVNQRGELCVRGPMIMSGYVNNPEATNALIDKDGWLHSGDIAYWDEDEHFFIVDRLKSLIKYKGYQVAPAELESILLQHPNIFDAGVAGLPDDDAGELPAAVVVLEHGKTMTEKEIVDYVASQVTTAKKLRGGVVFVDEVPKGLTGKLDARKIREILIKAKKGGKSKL
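Luminescence read by CCD imager after adding enzyme (10nM final) to wells holding compound, titrated in qHTS. Substrates 10uM each D-luciferin and ATP; buffer 50mM Tris acetate pH 7.5, 10mM Mg acetate, Tween-20, BSA.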
NPR1 antag: Natriuretic polypeptide receptor (hNpr1) antagonism - Primary qHTS; HEK293 hNpr1 GloSensor cGMP, ANP-stimulated luminescence; actives 1.6% (n = 76,000); Potency, µM (series often up to 46.3 µM), inactives show at the top dose activity change, negative = inhibition, most hits filed as inhibitors; calls by dose curve; note: % is set by controls: 0 for no effect and ±100 for the full control effect; nearly all actives have a fitted effect of over 60% in size
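Compound pre-incubated 30 min at room temperature on GloSensor-loaded HEK293 cells stably carrying hNpr1 and the pGS-40F cGMP biosensor. Stimulation uses hNppA at 0.1 nM final; luminescence is taken at baseline and 20 min post-agonist.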
Npr1 antag conf: Natriuretic polypeptide receptor (hNpr1) antagonism - Confirmation | shares compounds with NPR1 antag | HEK293 hNpr1 cGMP GloSensor luminescence, ANP-stimulated | Potency, µM (highest dose often 57.6 µM), for inactives: at the top dose activity change, negative = inhibition, actives largely listed as inhibitors | actives 76% (n = 1,400) | AID 1347044, 2019; calls by dose curve; note: nearly all actives have a fitted effect of over 70% in size
NPR2 antag: Natriuretic polypeptide receptor (hNpr2) antagonism - Subtype selectivity assay; Potency, µM (highest dose often 57.6 µM), for the others: at the top dose activity change, negative = inhibition, hits mostly inhibitors; actives 67% (n = 1,400); AID 1347046, 2019; HEK293 hNpr2 GloSensor cGMP luminescence, CNP-stimulated; shares compounds with NPR1 antag; calls by dose curve; note: nearly all actives have a fitted effect of over 70% in size
FLuc inh counter: Natriuretic polypeptide receptor (hNpr1) antagonism - Confirmation firefly luciferase (FLuc) inhibition counterscreen; Potency, µM (doses to about 57.6 µM), for the others: at the highest dose activity change, negative = inhibition, most hits filed as inhibitors; purified FLuc enzyme, luminescence, Km substrate; shares compounds with NPR1 antag; actives 0.7% (n = 1,400); note: 0% is about no effect
GloSensor ctrl: Natriuretic polypeptide receptor (hNpr1) antagonism - Counterscreen GloSensor control cell line | shares compounds with NPR1 antag | HEK293 GloSensor cGMP, SNP-stimulated, luminescence | Potency, µM (titrated, usually from 57.6 µM), for the others: top-dose activity change, negative = inhibition, actives largely listed as inhibitors | actives 69% (n = 1,400); calls by dose curve; note: % is set by controls: 0 for no effect and ±100 for the full control effect; nearly all actives have a fitted effect of over 70% in size
The depositor's hits bear a star; i = inactive; ? = inconclusive; nt = no result shown; ! = a repeat was not active; [ ] = dose if it differs, or a comment. Unless noted, calls come from the whole dose curve; as a rule, active = well fitted curve in the direction sought with a large enough effect; inconclusive = small, poorly fitted or top-dose-only effect, or another doubt; inactive = no such curve, though single readings can be large; an effect the other way counts as inactive or inconclusive. Potency is the fitted concentration of half-maximal effect.

SMILES	NIH3T3 tox	HEK cytotox	GPT2 inh	FLuc inh	NPR1 antag	Npr1 antag conf	NPR2 antag	FLuc inh counter	GloSensor ctrl
Cc1cc(=O)n(CC(=O)Nc2ccccc2C)c(N2CCc3ccccc3C2)n1	?	?	i	i	?	?	-22%	2%	-27%
Cc1ccc(C(=O)N2CC(N3C(=O)c4c(c(C)nn4-c4ccccc4)C3C3CC3)C2)cc1 (centres undefined)	-15%	-30%	nt	nt	nt	nt	nt	nt	nt
Cc1noc(C)c1-c1cc2cc(CN(C)C)oc2c(NC(C)C)n1	?	?	i	i	5%[70.6 µM]	nt	nt	nt	nt
Cn1ncc2c(C(=O)Nc3ccccc3Cl)cc(-c3ccccc3C(F)(F)F)nc21	-30%	?	nt	nt	nt	nt	nt	nt	nt
COc1ccc(NC(=O)CC2CCCCN(Cc3ccccc3)C2=O)c(C)c1 (centres undefined)	?	?	-6%	i	-13%	nt	nt	nt	nt
Cc1nn2c(c1-c1ccccc1OCc1ccccc1)N(C(=O)COc1ccccc1C(N)=O)CCC2	6.3µM*	?	?	i	7.1µM*	17µM*	11µM*	0%	0%
O=C1c2cnc(-c3ccccc3OCc3ccccc3)nc2OCCN1CC1CC1	-17%[138 µM]	?	-14%[88.5 µM]	?	-1%[70.6 µM]	nt	nt	nt	nt
Cc1ccc2oc(C(=O)N(C)Cc3nc(-c4cccnc4)no3)c(C)c2c1	?	?	3%[11.5 µM]	i	0%	nt	nt	nt	nt
CN(C)[S+](=O)([O-])c1ccc2c(c1)OCCN(Cc1ccc(C(F)(F)F)cc1)C2	45µM*	?	-20%[88.5 µM]	i	18µM*	13µM*	18µM*	-13%[86.2 µM]	8.9µM*
Cc1nc(-c2ccc(OC3CCN(C(=O)c4cc(C)n(C)n4)C3)cc2)no1 (centres undefined)	?	?	i	i	?	?	?	1%	?
COc1ccccc1-c1ccc(CN2CCCC(c3nc4ccc(C)cc4c(=O)[nH]3)C2)cc1 (centres undefined)	28µM*!	18µM*	-15%	i	?	?	?	2%	?
N#Cc1cccc(NC(=O)O[C@@H]2CO[C@H]3[C@@H]2OC[C@@H]3Nc2nccc(-c3cccc(F)c3)n2)c1	22µM*	10µM*	?	i	11µM*	19µM*	19µM*	1%	19µM*
CN1Cc2cccn2CC1CNC(=O)c1ccccc1 (centres undefined)	-2%	i	i	i	-2%	nt	nt	nt	nt
CN1C[C@H](N(C)C)CCC[C@@H](C(=O)N(C)Cc2cccnc2)CC1=O	i	i	-13%[88.5 µM]	i	3%[70.6 µM]	nt	nt	nt	nt
O=C(Nc1ccc(F)c(F)c1)c1cc2n(n1)CC(c1ccc(Br)cc1)OC2 (centres undefined)	?	?	-6%	i	?	24µM*	?	0%	?
COc1ccc(-c2noc(-c3cccn3CC(=O)N3CCN(c4ccc(F)cc4)CC3)n2)cc1F	i	8%	-2%	i	4%	nt	nt	nt	nt
CN1CCCn2nc(C(=O)N(C)Cc3cc(-c4cccs4)n[nH]3)cc2C1	2%	-7%	0%	i	-1%	nt	nt	nt	nt
COc1ccccc1C(=O)N1CCN(C(=O)c2nnn3c2COC(c2ccc(C)cc2)C3)CC1 (centres undefined)	?	?	?	i	?	?	-28%	1%	?
Cc1ncoc1C(=O)N[C@@H]1CN(Cc2cccnc2)C[C@H]1CN(C)C	-2%	-13%	?	i	6%	nt	nt	nt	nt
COc1cccc(-c2cn3cc(C(=O)NCc4ccc(Cl)cc4)nc3s2)c1	?	?	-3%[88.5 µM]	nt	nt	nt	nt	nt	nt
Cc1oc(-c2cccc(C(F)(F)F)c2)nc1CN1CCN(C)C(CCO)C1 (centres undefined)	?	?	i	i	3%	nt	nt	nt	nt
O=C(NCCc1ccccc1)C1CCN(C(=O)N2CC3CC(C2)[C@H]2CCCC(=O)N2C3)CC1 (some centres undefined)	i	-3%	-2%	?	1%	nt	nt	nt	nt
CC(C)c1cccc(NC(=O)C2CCN(C(=O)c3ncn4c3COC(c3ccc(F)cc3)C4)CC2)c1 (centres undefined)	-16%	?	-7%	i	11µM*	?	?	-3%	?
Cc1cc(F)ccc1NC(=O)c1cc2n(n1)CC(c1ccc(Cl)cc1)OC2 (centres undefined)	?	?	-4%	i	16µM*	27µM*	22µM*	0%	24µM*
COc1ccc(OC)c(CN2C[C@H]3[C@H](C2)[S+](=O)([O-])C(C)(C)C(=O)N3CC2CCOCC2)c1	?	i	i	i	-2%	nt	nt	nt	nt
Cc1ccccc1CN1CC[C@@H]2OCC(=O)N(C(C)C)[C@H]2CC1	-24%[138 µM]	?	-11%[88.5 µM]	i	7.9µM*	7.9µM*	13µM*	3%[86.2 µM]	6.3µM*
